An excerpt weighted towards active compounds, which were near 3.2% of everything screened.
PMP22 txn: modulates PMP22 transcription in S16 Schwann cells; S16 Pmp22-F2sN Schwann cells, FLuc/NLuc coincidence luminescence, 24 h; Potency, µM (top dose mostly 57.5 µM), most hits filed as inhibitors; actives 2% (n = 43,000); active = clear falling dose curves in both reporters; inconclusive = both reporters move, but less clearly or upward; inactive = either reporter flat; the % is the NLuc reporter signal
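S16 Schwann cells carrying FLuc/NLuc coincidence reporter in the Pmp22 3' UTR treated with compound 24 h at 37C; FLuc then NLuc luminescence read sequentially by dual-luciferase reagents.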
S16 viability: toxic to S16 Pmp22-F2sN Schwann cells | S16 Pmp22-F2sN Schwann cells viability, CellTiter-Glo, 24 h | Potency, µM (top dose mostly 57.5 µM), hits mostly cytotoxic | actives 0.48% (n = 43,000) | AID 1508642; also: nearly all actives have a fitted effect of over 65% in size
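Used to flag compounds lowering reporter output through toxicity, this quantitative HTS measures ATP-based CellTiter-Glo luminescence in S16 Pmp22-F2sN Schwann cells after 24 h compound exposure at 37C.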
p53null 32C tox: selectivity test: cytotoxicity in p53 null cells, permissive temperature; H1299-neo p53 null cells, ATP luminescence, 24 h, 32C; Potency, µM (titrated, usually from 46.1 µM), usual class: cytotoxic; actives 0.62% (n = 55,000); also: nearly all actives have a fitted effect of over 55% in size
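H1299-neo (p53 null) cells, 600/well, treated 24 h at 32C with compound up to 46 uM; ATPlite luminescence viability, normalized to DMSO and 100 uM tamoxifen; AC50 by Hill fit.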
p53null 39C tox: kills p53 null cells at the nonpermissive temperature; H1299 p53-null (neo) cells, 39C, ATPlite viability, 24 h; Potency, µM (doses to about 46.1 µM), hits mostly cytotoxic; actives 0.97% (n = 55,000); AID 904; also: nearly all actives have a fitted effect of over 50% in size
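ATP-luminescence viability readout (ATPlite, 20 min RT) after 24 hr compound treatment at 39C of H1299-neo or H1299-p53A138V cells; titration up to 46 uM; normalized to DMSO and 100 uM tamoxifen; Hill-fit AC50.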
mTORC1 inh: mTORC1 pathway inhibition measured by phospho-rpS6; Tsc2-/- p53-/- MEF, phospho-rpS6 immunofluorescence/PI, 24 h; Potency, µM (doses to about 38.3 µM), most hits filed as inhibitors; actives 0.78% (n = 44,000); also: nearly all actives have a fitted effect of over 50% in size
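Tsc2-/-, p53-/- mouse embryonic fibroblasts (empty-vector line) exposed to compound 24 hrs at 37 C, fixed, immunostained for phospho-rpS6 and counterstained with propidium iodide. Acumen laser scanning gives % positive cells from Alexa 488/PI ratio, thresholded using 7.5 nM rapamycin; PI count gives viability.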
NLuc saturating: inhibits NanoLuc at saturating substrate, PMP22 counter-screen; shares compounds with PMP22 txn; Secreted NLuc enzyme (filtered S16 cell medium), Nano-Glo luminescence; Potency, µM (top dose mostly 57.5 µM), hits mostly inhibitors; actives 4% (n = 690)
NLuc Km ctr: inhibits NanoLuc under Km conditions, PMP22 counter-screen; actives 5% (n = 690); Potency, µM (titrated, usually from 57.5 µM), hits mostly inhibitors; secreted NLuc enzyme, coelenterazine luminescence, Km conditions; shares compounds with PMP22 txn
FLuc counter: firefly luciferase enzyme inhibition artifact for PMP22 screen. shares compounds with PMP22 txn. purified P. pyralis FLuc, luminescence, 10 min. Potency, µM (titrated, usually from 57.5 µM), actives largely listed as inhibitors. 690 tested, under 10 active. AID 1508640
Target sequence (P08659 whole entry, looked up): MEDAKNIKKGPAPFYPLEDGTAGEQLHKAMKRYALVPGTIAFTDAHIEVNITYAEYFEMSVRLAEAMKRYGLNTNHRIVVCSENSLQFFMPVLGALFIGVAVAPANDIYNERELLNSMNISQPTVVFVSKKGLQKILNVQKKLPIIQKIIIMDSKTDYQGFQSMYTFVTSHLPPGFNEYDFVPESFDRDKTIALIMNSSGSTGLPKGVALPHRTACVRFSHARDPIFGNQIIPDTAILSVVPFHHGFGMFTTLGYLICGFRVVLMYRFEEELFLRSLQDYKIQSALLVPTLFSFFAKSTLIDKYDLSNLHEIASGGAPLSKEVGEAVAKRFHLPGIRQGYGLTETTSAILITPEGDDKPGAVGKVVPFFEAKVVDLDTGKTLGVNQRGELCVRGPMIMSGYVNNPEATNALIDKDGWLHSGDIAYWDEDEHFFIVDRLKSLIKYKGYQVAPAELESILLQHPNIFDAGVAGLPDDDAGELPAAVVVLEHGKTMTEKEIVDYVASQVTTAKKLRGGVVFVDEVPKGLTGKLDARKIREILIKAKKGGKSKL
S16 viab conf: confirmation of cytotoxicity in S16 Pmp22-F2sN Schwann cells (luciferase reporters placed in the Pmp22 gene). shares compounds with PMP22 txn. S16 Schwann cells viability, CellTiter-Glo ATP luminescence, 24 h. Potency, µM (doses to about 57.5 µM), usual class: cytotoxic. actives 7% (n = 690). AID 1508641
PMP22 txn conf: confirmation of modulators of PMP22 gene transcription in S16 cells; shares compounds with PMP22 txn; S16 Schwann cells Pmp22-F2sN, dual luciferase, 24 h; Potency, µM (doses to about 57.5 µM), actives largely listed as inhibitors; actives 22% (n = 690); AID 1508646; active = clear falling dose curves in both reporters; inconclusive = both reporters move, but less clearly or upward; inactive = either reporter flat; the % is the FLuc reporter signal
PMP22 HiBiT cnf: rat PMP22 protein level modulation, confirmatory. 95 tested, under 10 active. shares compounds with PMP22 txn. S16 Schwann cells Pmp22-HiBiT, luminescence, 48 h. Potency, µM (titrated, usually from 27.9 µM), most hits filed as inhibitors
Target sequence (P25094 whole entry, looked up): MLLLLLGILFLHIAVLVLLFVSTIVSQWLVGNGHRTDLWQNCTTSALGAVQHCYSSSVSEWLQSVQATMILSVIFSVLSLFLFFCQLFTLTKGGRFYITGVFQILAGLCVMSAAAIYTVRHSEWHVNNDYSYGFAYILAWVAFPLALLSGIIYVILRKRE
Numbers stand for hits; i = inactive; ? = inconclusive; nt = no result given. Unless noted, calls follow the shape of the dose curve; as a rule, active = well fitted curve in the direction sought with a large enough effect; inconclusive = small, poorly fitted or top-dose-only effect, or another doubt; inactive = no such curve, though single readings can be large; an effect the other way counts as inactive or inconclusive.

SMILES | PMP22 txn | S16 viability | p53null 32C tox | p53null 39C tox | mTORC1 inh | NLuc saturating | NLuc Km ctr | FLuc counter | S16 viab conf | PMP22 txn conf | others
CC(=O)Nc1cccc(-c2nnc(SCC(=O)c3cc([N+](=O)[O-])ccc3Br)o2)c1 | 12µM | ? | i | ? | ? | 11µM | 12µM | ? | i | 17µM
CCC(=O)NC(c1ccccc1OC)c1ccc2cccnc2c1O (configuration not stated) | nt | nt | i | ? | nt | nt | nt | nt | nt | nt
CCN1CCN(Cc2c(O)ccc3oc(C)c(C(=O)Nc4cccc(Cl)c4C)c23)CC1 | nt | nt | i | i | i | nt | nt | nt | nt | nt
Cc1ccc(C)c(NC(=O)Cn2c(=O)n(Cc3ccc4c(c3)OCO4)c(=O)c3ccc(C(=O)NC4CCCCC4)cc32)c1 | 4µM | i | i | i | i | i | i | i | i | 18µM | PMP22 HiBiT cnf=i
CC1=Nc2cc(C(=O)NCc3ccccc3Cl)ccc2Sc2c(C)ccc(C)c21 | 10µM | i | i | i | i | i | i | i | i | ?
COc1ccccc1CNC(=O)C1CCCN(c2nnc(-n3c(C)ccc3C)s2)C1 (configuration not stated) | ? | i | i | i | i | i | i | i | i | i
CCc1ccccc1NC(=O)c1cc2c(Cl)nc3ccccc3c2s1 | 10µM | i | i | i | i | i | ? | i | i | i
CCOc1cc(C(=O)N2CCc3c([nH]c4ccccc34)C2c2ccccc2)cc(OCC)c1OCC (configuration not stated) | ? | ? | i | i | i | nt | nt | nt | nt | nt
CCOc1ccc(CCNC(=O)Cn2c(-c3cccs3)cc3ccccc32)cc1OCC | ? | i | i | i | i | nt | nt | nt | nt | nt
COc1ccc(NC(=O)c2oc3ccccc3c2NC(=O)c2cccc(F)c2)c(OC)c1 | ? | i | i | i | i | nt | nt | nt | nt | nt
Cc1cccc(N2CCN(C(=O)C3CCCN(S(=O)(=O)c4ccc5c(c4)oc(=O)n5C)C3)CC2)c1C (configuration not stated) | 11µM | i | i | i | i | i | i | i | i | ? | PMP22 HiBiT cnf=?
COc1ccc(CNC(=O)c2cc3cc(OC)ccc3oc2=O)cc1 | i | i | i | i | i | nt | nt | nt | nt | nt
COc1ccc(S(=O)(=O)c2c(O)c3ccc(C(=O)NCc4ccc(F)cc4)cc3[nH]c2=O)cc1 | i | i | i | i | i | nt | nt | nt | nt | nt
O=C(Nc1ccc(Br)c2cccnc12)c1cccc2ccccc12 | 16µM | i | i | i | i | i | i | i | i | ?
CC(C)CCNC(=O)CSc1c2c(nc3ccc(Cl)cc13)CCCC2 | 14µM | ? | i | i | ? | ? | i | i | i | ?
Cn1c(=O)oc2cc(S(=O)(=O)N3CCCC(C(=O)N4CCN(c5cccc(Cl)c5)CC4)C3)ccc21 (configuration not stated) | 13µM | i | i | i | i | i | i | i | i | 17µM | PMP22 HiBiT cnf=?
CCN(CC)c1ccc(NC(=O)C2COc3ccc(OC)cc3C2)c(C)c1 (configuration not stated) | 12µM | ? | i | ? | i | i | i | i | ? | 15µM | PMP22 HiBiT cnf=?
COc1ccc(Nc2c3c(nc4ccc(NC(=O)c5ccc(F)cc5)cc24)CCCC3)cc1OC | ? | ? | ? | i | i | nt | nt | nt | nt | nt
Cc1cccc(C)c1Nc1sc(C(=O)c2ccccc2)c(N)c1S(=O)(=O)c1ccccc1 | 6.7µM | i | i | i | i | i | i | i | i | ?
CCCSc1ncc(Cl)c(C(=O)N(Cc2ccccc2)c2ccc(OC)cc2)n1 | ? | i | i | i | i | nt | nt | nt | nt | nt
Cc1oc(-c2ccc(Cl)cc2)nc1CN1CCCC(C(=O)NCc2ccccc2)C1 (configuration not stated) | 18µM | i | i | i | i | ? | ? | i | i | ?
O=C(NCCSc1c(-c2ccc(Br)cc2)[nH]c2ccccc12)c1ccc(S(=O)(=O)N2CCOCC2)cc1 | 8µM | i | i | i | i | i | i | i | i | ?
COc1ccc(Cl)cc1NC(=O)C1CCN(c2nnc(C)c3c(C)n(-c4ccccc4)nc23)CC1 | ? | i | i | i | i | nt | nt | nt | nt | nt
Cc1c(C(=O)N(C)C)sc2c1c(=O)n(-c1ccc(F)cc1)c(=O)n2Cc1cc(=O)n2ccccc2n1 | i | i | i | i | i | nt | nt | nt | nt | nt
N=c1n(CCN2CCCCC2)c2ccccc2n1CC(O)COc1ccc(Cl)cc1Cl (configuration not stated) | 12µM | ? | 18µM | 13µM | 3.7µM | i | i | i | 31µM | ?
SMILES | PMP22 txn | S16 viability | p53null 32C tox | p53null 39C tox | mTORC1 inh | NLuc saturating | NLuc Km ctr | FLuc counter | S16 viab conf | PMP22 txn conf | others
CCOC(=O)Cc1ccc(NC(=O)Nc2nnc(N3CCCCC3C)s2)cc1 (configuration not stated) | i | i | i | i | i | nt | nt | nt | nt | nt
Cc1ccc2c(c1)N(C(=O)Nc1cccc3c1CCCC3)CCO2 | i | i | i | ? | i | nt | nt | nt | nt | nt
CC(C)Sc1nc2sc3c(c2c(=O)n1-c1ccccc1)CCCC3 | ? | i | i | i | i | nt | nt | nt | nt | nt
Cc1ccc(C)c(N(C)S(=O)(=O)c2ccc3[nH]cc(C(=O)NC4CCCC4)c(=O)c3c2)c1 | ? | ? | i | i | i | nt | nt | nt | nt | nt
COC(=O)c1ccc(CSc2nc3c([nH]c4ccccc43)c(=O)n2-c2cccc(OC)c2)o1 | i | i | i | i | i | nt | nt | nt | nt | nt
CCOC(=O)c1ccc(-c2ccc(/C=C(\C#N)C(=O)Nc3cccc(C)c3)o2)cc1 | ? | i | i | i | i | ? | i | i | i | 17µM
COC(=O)c1ccc(Nc2nc(-c3ccccc3Cl)nc3ccccc23)cc1 | ? | i | i | ? | i | nt | nt | nt | nt | nt

High-throughput results deposited in PubChem by National Center for Advancing Translational Sciences (NCATS).
